# The panel holds about 79,000 compounds, 15% with a hit somewhere; the sample as a whole holds those more often. Unmarked numbers belong to inactive results. Active and inactive are the calls of the source. No stated cut-off is given here; in the data, active means growth inhibition above about 70%; inactive means the rest.
# Legend:
# [1] = NCI Yeast Anticancer Drug Screen. Data for the rad50 strain (AID 155);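 further: 0% = growth of vehicle-only cultures of the same strain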; details: S. cerevisiae rad50 strain growth inhibition, active compounds read high
# Method in brief: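 A DNA repair-deficient yeast mutant serves as the test organism; compound-induced growth inhibition is calculated against vehicle-treated cells.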
# [2] = NCI Yeast Anticancer Drug Screen. Data for the mec2-1 strain (AID 157); details: S. cerevisiae mec2-1 strain, active compounds read high
# Method in brief: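 Growth inhibition is read against vehicle-treated controls after compound exposure of the mec2-1 yeast strain, which is defective in DNA damage repair or cell cycle control.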
# [3] = NCI Yeast Anticancer Drug Screen. Data for the sgs1 mgt1 strain (AID 161);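 further: 0% = growth of cultures given vehicle only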; details: S. cerevisiae sgs1 mgt1 strain, active compounds read high
# Method in brief: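 Yeast cells carrying a defined DNA-repair defect were exposed to test compounds. Growth inhibition was measured relative to vehicle-treated controls.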
# [4] = NCI Yeast Anticancer Drug Screen. Data for the cln2 rad14 strain (AID 165);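 further: 0% = growth equal to vehicle treated cultures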; details: S. cerevisiae cln2 rad14 strain, active compounds read high
# Method in brief: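 Growth inhibition, relative to vehicle-treated controls, is the read-out. The test organism is a yeast strain with defined genetic alterations, cln2 rad14.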
# [5] = NCI Yeast Anticancer Drug Screen. Data for the bub3 strain (AID 167); details: S. cerevisiae bub3 mutant strain, active compounds read high
# Method in brief: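 Inhibition values come from growth of compound-treated mutant yeast normalised to vehicle-treated controls.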
# [6] = NCI Yeast Anticancer Drug Screen. Data for the mlh1 rad18 strain (AID 175); details: S. cerevisiae mlh1 rad18 strain growth inhibition, active compounds read high
# Method in brief: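 Cells of a genetically altered yeast strain, deficient in DNA damage repair, were treated with compound. Their growth was then compared with that of vehicle-treated cultures to give inhibition.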
# [7] = at 5.0 µM (retest, dose inferred, filed as 0.5)
# [8] = at 50.0 µM (retest, dose inferred, filed as 5.0)
Compound,"growth inhibition [1, 7]","growth inhibition [1, 8]",growth inhibition ([1]; at 50.0 µM),"growth inhibition [2, 7]","growth inhibition [2, 8]",growth inhibition ([2]; at 50.0 µM),"growth inhibition [3, 7]","growth inhibition [3, 8]",growth inhibition ([3]; at 50.0 µM),"growth inhibition [4, 7]","growth inhibition [4, 8]",growth inhibition ([4]; at 50.0 µM),"growth inhibition [5, 7]","growth inhibition [5, 8]",growth inhibition ([5]; at 50.0 µM),"growth inhibition [6, 7]","growth inhibition [6, 8]",growth inhibition ([6]; at 50.0 µM)
S=P(OC1CC2CCC1C2)(c1ccccc1)c1ccccc1 (stereo not given),83% (active),98% (active),-15.2%,90% (active),99% (active),4.1%,86% (active),97% (active),-0.75%,87% (active),98% (active),30.4%,88% (active),97% (active),-10.6%,91% (active),99% (active),1.2%
CC(=O)O[C@H]1C(=O)O[C@@H]2C[C@H]3C(C)=CC(=O)[C@@H](O)[C@]3(C)[C@H]3[C@@]4(O)OC[C@]32[C@@H]1[C@@H](C)[C@H]4O,21%,86% (active),81% (active),31%,78% (active),51.2%,17%,82% (active),59.6%,36%,90% (active),74.2% (active),1%,74% (active),60.4%,20%,93% (active),83.9% (active)
O=[N+]([O-])O.c1ccc([As+](c2ccccc2)(c2ccccc2)c2ccccc2)cc1,26%,96% (active),97% (active),43%,99% (active),97.9% (active),21%,98% (active),97% (active),7%,92% (active),97.6% (active),16%,97% (active),97% (active),24%,96% (active),95.8% (active)
N#Cc1cc([N+](=O)[O-])c(Cl)c([N+](=O)[O-])c1,52%,99% (active),91.5% (active),46%,99% (active),93% (active),100% (active),100% (active),93.8% (active),67%,101% (active),93.3% (active),101% (active),100% (active),92.7% (active),37%,100% (active),92.2% (active)
Cc1ccc(C(=O)C2C(c3ccccc3)N2C2CCCCC2)cc1 (stereo not given),0%,95% (active),11.1%,-8%,88% (active),7.95%,-1%,89% (active),57.5%,-20%,96% (active),0.3%,-8%,85% (active),19.8%,2%,92% (active),71.6% (active)
c1cc2n[pH]nc2cn1 (stereo not given),-10%,5%,5.55%,-3%,-8%,11.2%,-2%,-6%,21.2%,5%,-8%,1.2%,-1%,2%,11.6%,6%,6%,43.5%
COC(=O)[CH2][Sn]([CH2]C(=O)OC)([c]1ccccc1)[c]1ccccc1,80% (active),97% (active),88.3% (active),79% (active),99% (active),88.5% (active),77% (active),99% (active),86.9% (active),52%,99% (active),86.7% (active),82% (active),99% (active),84.4% (active),86% (active),97% (active),92% (active)
CN(C)c1ccc(N=Nc2cccc(C(=O)[O-])c2)cc1.CN(C)c1ccc(N=Nc2cccc(C(=O)[O-])c2)cc1.NC1CCCCC1N.O=[N+]([O-])O.[Pt+4],1%,98% (active),91% (active),21%,98% (active),91.7% (active),23%,99% (active),93.2% (active),28%,97% (active),44.1%,45%,98% (active),81.5% (active),41%,97% (active),92% (active)
CC(=O)OCC12CC(O)C(C)=CC1OC1C(O)C(OC(C)=O)C2(C)C12CO2 (stereo not given),8%,33%,91.8% (active),12%,36%,91% (active),13%,36%,90.3% (active),16%,39%,77.3% (active),8%,21%,91.8% (active),8%,37%,92.1% (active)
CCCCCc1cc(OC(=O)CCCN(CC)CC)c2c(c1)OC(C)(C)[C@@H]1CCC(C)=C[C@@H]21,79% (active),97% (active),87% (active),30%,98% (active),91% (active),63%,99% (active),89.7% (active),49%,98% (active),90% (active),27%,99% (active),87.8% (active),74% (active),97% (active),91.7% (active)

# — PubChem BioAssay (NCI)
